# Source: PubChem BioAssay (National Center for Advancing Translational Sciences (NCATS))
# ELG1 DNA repair – blocks ELG1-dependent DNA repair in HEK293T cells. actives 2.3% (n = 330,000). AID 504467. HEK293T ELG1-luciferase reporter, luminescence, 16 h; DNA damage induced by 5-fluorouridine. Potency, µM (doses to about 46.1 µM), for the others: top-dose activity change, negative = inhibition, usual class: inhibitors; also: % is scaled to controls: 0 for no effect and ±100 for the full control effect; nearly all actives have a fitted effect of over 55% in size
#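 In this reporter screen, reduction of luminescence relative to DMSO vehicle indicated activity. Compounds and 5-fluorouridine were added together to 2,000 cells per well, incubated for 16 hr at 37 °C, then developed with ONE-Glo.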
# SW480 rereplic – DNA re-replication induction in SW480 cells; Potency, µM (series often up to 46.1 µM), inactives show at the top dose re-replication activation, most hits filed as activators; actives 1.8% (n = 340,000); SW480 DNA re-replication, Hoechst DNA content imaging, 48 h; also: % of control where 0% means no effect; nearly all actives have a fitted effect of over 55% in size
#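 Cells (250 per well) received 23 nL compound or DMSO by pin tool and were kept 48 hr at 37 C, 5% CO2. Nuclei were then stained with Hoechst for 40 min and scanned for DNA content.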
# KB-3-1 tox – kills parental KB-3-1 adenocarcinoma cells; Potency, µM (highest dose often 46.1 µM), most hits filed as cytotoxic; KB-3-1 viability, CellTiter-Glo ATP luminescence, 72 h; actives 1.4% (n = 400,000); also: % is scaled to controls: 0 for no effect and ±100 for the full control effect; nearly all actives have a fitted effect of over 60% in size
#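 Cytotoxicity measured as CellTiter-Glo luminescence after 72 h at 37 C. Compound titrations were pinned onto drug-naive KB-3-1 parental adenocarcinoma cells grown in DMEM with 10% FBS, and normalized data fitted to concentration-response curves.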
# MCF10A rereplic – induces DNA re-replication in MCF 10a normal breast cells. actives 2.9% (n = 350,000). Potency, µM (doses to about 46.1 µM), for inactives: at the highest dose activity, positive = re-replication, hits mostly activators. MCF 10A DNA re-replication, Hoechst nuclear intensity, 48 h; also: % of control where 0% means no effect; nearly all actives have a fitted effect of over 50% in size
# KB-V1 cytotox – KB-V1 MDR subline cytotoxicity | KB-V1 MDR cells viability, CellTiter-Glo, 72 h | Potency, µM (titrated, usually from 46.1 µM), actives largely listed as cytotoxic | actives 3.4% (n = 400,000) | AID 1347076; also: % is scaled to controls: 0 for no effect and ±100 for the full control effect; nearly all actives have a fitted effect of over 60% in size
#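 Potencies derive from concentration-effect curves fitted to normalized luminescence (CellTiter-Glo) of KB-V1 cells treated for 72 h at 37 degrees C in phenol-red-free DMEM containing 10% FBS.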
# Starred values were filed as active, the others as inactive; i = inactive; u = inconclusive; x = no result given; ! = repeats disagree; [ ] = dose if it differs, or a comment. Shown are actives, neighbours in structure and some others; about 8.1% of the full set was active somewhere. Calls follow the shape of the dose curve; as a rule, active = well fitted curve in the direction sought with a large enough effect; inconclusive = small, poorly fitted or top-dose-only effect, or another doubt; inactive = no such curve, though single readings can be large; an effect the other way counts as inactive or inconclusive. Potency is read from the fitted curve at half-maximal effect.
SMILES,ELG1 DNA repair,SW480 rereplic,KB-3-1 tox,MCF10A rereplic,KB-V1 cytotox
CCN(C1CCCCC1)S(=O)(=O)CCNC(=O)c1ccc2c(c1)OCO2,-17.8%,-0.3%,i,4.0%,i
Cc1ccc(NC(=O)CN(C)CC(=O)Nc2ccc(F)c(Cl)c2)cc1,9.0%,-3.9%,i,20.6µM*,i
COc1ccc(C(=O)N2N=C(c3cccs3)CC2c2ccccc2O)cc1 (stereo not given),u,16.4µM*,i,23.8%,i
CN(C)c1ccc(/C=C/c2ccnc3c(N)cccc23)cc1,x,x,u,x,i
Cc1ccc(C(=O)/C=C/Nc2cccc(O)c2)cc1,u,u,i,23.1µM*,i
CCOC(=O)Nc1sc2c(c1C#N)CCCC2,u,1.0%,i,14.5%,i
CC(C)(C)CC(C)(C)c1ccc(O)c(Cc2ccc(Cl)cc2Cl)c1,x,2.9%,u,29.9µM*!,u
Cc1cccc(C)c1Nc1cn[nH]c1,x,x,i,x,i
COc1cc(NC(=O)c2cc3ccccc3o2)ccc1NC(=O)c1ccco1,u,u,i,u,i
COC(=O)[C@@]12C[C@@H](CC(=O)N3CCCCC3)C(=O)N(CCc3ccc(OC)c(OC)c3)C1=CCC(C)(C)C2,x,x,i,x,u
Cc1cc[n+](CC(=O)Nc2cc(C(F)(F)F)ccc2Cl)cc1,0.4%,-1.7%,i,23.1µM*,i
Nc1nc2c(nc(N3CCOCC3)n2COCCO)c(=O)[nH]1,x,x,i,x,u
O=C(c1ccc(Cl)cc1)c1oc2ccccc2c1CS(=O)c1ccc(Cl)cc1 (stereo not given),5.2%,-1.7%,i,20.1%,20.6µM*
Cc1c(C(=O)N2CCc3ccccc3C2)oc2ccc(S(=O)(=O)N3CC(C)CC(C)C3)cc12 (stereo not given),u,u,23.1µM*,25.5%,u
COc1ccc(N(C(=O)c2cccnc2)S(=O)(=O)c2ccc(F)cc2)cc1,3.4%,-2.1%,i,-6.2%,i
CCN(c1ccccc1)S(=O)(=O)c1ccc(N2CCN(c3ccc(O)cc3)CC2)nc1,u,u,u,18.4µM*,i
COc1ccc(C2=NN(C(=O)CSc3nc4ccccc4s3)C(c3ccc(OC)cc3)C2)cc1 (stereo not given),2.9%,4.0%,i,8.6%,u
O=C(CSc1nnc(SCc2cccc3ccccc23)s1)c1ccc2c(c1)OCO2,-1.0%,-4.7%,i,0.4%,18.4µM*
Cc1cc(NC(=O)Cc2ccc(Br)cc2)no1,3.8%,u,i,u,i
O=C(CCOc1ccccc1)N1CCN(S(=O)(=O)c2ccccc2F)CC1,17.1%,3.3%,i,2.6%,20.6µM*
Cc1ccc(S(=O)(=O)N2CCC(C(=O)N3CCC[C@H]3C(=O)NCc3ccccc3)CC2)cc1,-13.0%,-16.6%,i,2.1%,u
COc1cccc(C2CC(c3cccs3)=NN2C(=O)CCC(=O)O)c1OC (stereo not given),-3.6%,-5.1%,i,-3.0%,i
CC(=O)c1ccc(-n2nncc2C(C)(C)C)cc1,6.7%,16.4%,i,5.5%,i
CCN(CC(=O)Nc1ccc(NC(C)=O)cc1)C(=O)CCCOc1ccc(C(C)(C)C)cc1,u,-4.1%,u,u,u
O=C(NCCS(=O)(=O)N1CCCC1)c1ccccc1,u,-222.0%,i,0.3%,i
SMILES,ELG1 DNA repair,SW480 rereplic,KB-3-1 tox,MCF10A rereplic,KB-V1 cytotox
O=C(Nc1nnc([C@@H]2C[C@H](O)[C@@H](CO)O2)s1)Nc1ccccc1F,x,x,i,x,i
CCOC(=O)N1CCC(Nc2c(N3CCN(c4cc(Cl)ccc4C)CC3)c(=O)c2=O)CC1,u,4.0%,u,10.8%,u
Cc1ccc(C(=O)N2CCN(c3ccc(NC(=O)COc4ccccc4C)cc3)CC2)cc1,u,3.9%,18.4µM*,9.5%,u
Cc1ccccc1/C=N/Nc1nc2ccccc2[nH]1,u,1.2%,i,u,i
COc1cc(OC)c(OC)cc1/C=N/NC(=S)NCC1CCCO1 (stereo not given),18.4µM*,u,i,15.5%,u
COc1cc(C(=O)NNC(=S)NC(=O)c2ccc(F)cc2)cc(OC)c1OC,u,u,i,23.1µM*,u
Cc1cccc(NC(=O)c2sc(-n3nc(C)c(CCC(C)C)c3C)nc2C)c1,x,x,i,x,i
COc1ccc(C(CNC(=O)CNC(=O)c2cccc(C)c2)N2CCCCC2)cc1 (stereo not given),x,11.8%,i,7.9%,i
COc1ccccc1C(=O)Nc1ccnn1C1CCN(Cc2cc(C)c(C)cc2C)CC1,23.1µM*,u,x,u,x
O=C(CCNS(=O)(=O)c1ccc2c(c1)CCN2C(=O)C1CC1)N1CCN(c2cccc(Cl)c2)CC1,x,x,u,x,i
O=C(NCC(c1cccnc1)N1CCN(c2ccc(F)cc2)CC1)c1ccccc1 (stereo not given),-17.8%,-3.5%,i,2.6%,i
Cc1ccc(S(=O)(=O)N2CCCCC2CCNC(=O)C(=O)NCC2CCCO2)cc1 (stereo not given),4.1%,4.0%,i,-0.1%,5.8µM*
COc1ccc(COC(=O)CCc2cc(OC)c(OC)c(OC)c2)cc1F,x,-9.3%,i,0.9%,i
CCNC(=O)c1c(NC(=O)c2nc(SC)ncc2Cl)sc2c1CCCC2,x,x,u,x,i
O=C(NCc1ccc2c(c1)OCO2)c1ccc(Cl)c(S(=O)(=O)NCc2ccccc2)c1,u,-1.1%,i,u,23.1µM*
Cc1ccc2sc(NC(=O)CSc3nc(C)cc(C)c3C#N)nc2c1,u,2.82µM*,i,4.9%,i
NC(=O)c1nsc(C(=O)N(CC(=O)NC2CCCC2)c2cccc(C(F)(F)F)c2)c1N,-8.3%,u,i,14.6µM*,i
CN(C)c1nc(F)c(F)c(S(=O)(=O)c2ccccc2)c1F,u,-6.9%,i,-2.1%,i
Cc1ccccc1C(=O)N1CCN(c2ccccn2)CC1,-2.5%,0.8%,i,-1.4%,i
COc1ccc(C(=O)NC2CCCc3ccccc32)cc1S(=O)(=O)N1CCOCC1 (stereo not given),-3.4%,10.3µM*,i,19.6%,u
Cc1ccc(O)c(C(=O)/C=C/c2ccc3c(c2)OCCCO3)c1,u,u,i,13µM*,i
COc1cc2c(cc1OC)CN(CC(=O)Nc1ccccc1C(=O)NCc1ccccc1)CC2,23.1µM*,2.4%,i,u,u
CCOc1cc(C2C3=C(CCCC3=O)Nc3ccc4ncccc4c32)ccc1O (stereo not given),15.3%,18.4µM*,13µM*,u,i
CC1(C)S[C@@H]2[C@H](NC(=O)COc3ccccc3)C(=O)N2[C@@H]1C(=O)OCc1cccc2cccnc12,x,x,i,x,i
